Experimental data reported in PubChem BioAssay AID818 (SRMLSC, 2007).
The campaign covered roughly 140,000 compounds. About 2,100 (1.5%) were called active. What follows is part of a selection rich in actives, with near analogues and random picks from the rest. A number with no mark means an inactive call.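 The calls were made as follows: active = viability at or under a set limit, the compound median less 4 SD (cut at about 6% in these data); inactive = the rest.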

Experiment: primary screen for suppressors of beta-catenin knockout HCT116 cell growth, colon tumor, human (AID 818);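 also: 0% = Hyamine 1622 control at 20 µM and 100% = untreated cell control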
Details: CellTiter-Glo, 60 h, at 10 µM, active compounds read low

| Structure (SMILES) | viability |
| --- | --- |
| COc1ccc(OC(C)C(=O)NCCc2nc3ccccc3[nH]2)cc1 (stereo not drawn) | 99.8% |
| Cc1ccc(-c2nc3c(cnn3-c3ccccc3)c(=O)o2)cc1 | 95.4% |
| O=C(Nc1ccc([N+](=O)[O-])cc1)C1(c2ccccc2)CCOCC1 | 94.8% |
| CCC(C)(NC(=O)c1ccccn1)C(=O)NC1CCCCC1 (stereo not drawn) | 89.8% |
| COc1ccc(C2CC(c3ccccc3)=NN2C(=O)c2ccc(Cl)c([N+](=O)[O-])c2)cc1 (stereo not drawn) | 10.9% |
| CCSc1nc(C)nc2c1oc1ccccc12 | 95.4% |
| C=CCn1c(CCNC(=O)c2cccs2)n[nH]c1=S | 99.3% |
| C=CCOc1c(Br)cc(/C=N\n2nnnc2N)cc1OC | 85.3% |
| CC1Cc2ccccc2N1C(=O)CSc1nnc(-c2ccc(S(=O)(=O)N3CCCC3)cc2)n1C (stereo not drawn) | 81% |
| Cc1nc(NCCN)c(C#N)c2c1COC(C)(C)C2 | 94.1% |
| O=C(CSc1nc2ccccc2[nH]1)N/N=C/C=C\c1ccccc1[N+](=O)[O-] | 57.4% |
| Cc1[nH]n(-c2cccc(Cl)c2)c(=O)c1/C=N/n1c(C)nc2ccccc2c1=O | 85.9% |
| Cc1ccc(C(=O)NC(=S)NCCN2CCOCC2)cc1 | 101% |
| CCOC(=O)C1=C(c2ccc(OC)cc2)C(=O)c2ccccc2C1=O | 1.16% (active) |
| CC1CCCC(NC(=O)COC(=O)[C@@H]2CC(O)CN2S(=O)(=O)c2ccc3c(c2)OCCO3)C1C (stereo partly drawn) | 96.2% |
| Cc1csc(NC(=S)Nc2cccc(Cl)c2)n1 | 26.5% |
| Cc1ccc(-c2nnc(-c3ccc(NC(=O)c4cccs4)cc3)o2)cc1 | 2.05% (active) |
| CCOc1ccc(NC(=S)N2CCC(N(C)CC3CCCO3)CC2)cc1 (stereo not drawn) | 96.9% |
| FC(F)(F)c1cccc(NC(=S)Nc2cccc(Cl)c2)c1 | 5.77% (active) |
| COc1cccc2cc(C(=O)N(C)C)c(=O)oc12 | 1.59% (active) |
| Cc1ccnc(NS(=O)(=O)c2ccc(NC(=O)c3ccc(S(=O)(=O)N4CCOCC4)cc3)cc2)n1 | 97% |

| Structure (SMILES) | viability |
| --- | --- |
| COC(=O)C1NN=C(C(=O)c2ccc(Br)cc2)C1c1cccc(Br)c1 (stereo not drawn) | 96.8% |
| CCOC(=O)c1cnc(-n2nc(C)cc2C)nc1NNc1cc(C)nc(-c2ccccc2)n1 | 3.41% (active) |
| O=C(O)C1CC(=O)N(Cc2cccnc2)C1 (stereo not drawn) | 90.7% |
| COc1ccc(-c2cc(C(F)(F)F)nc(SCC(=O)Nc3ccc4c(c3)OCO4)n2)cc1OC | 91.6% |
| NS(=O)(=O)c1cc(C(=O)NCCOc2ccccc2)c(Cl)cc1Cl | 78.4% |
| CN(Cc1ccccc1)Cc1ccccc1F | 83% |
| O=C(NCc1ccc2c(c1)OCO2)c1ccc2c(c1)C(=O)N(CC1CCCO1)C2=O (stereo not drawn) | 1.74% (active) |
| CCOC(=O)c1cc2n(c1C)-c1ccccc1C2=O | 90.9% |
| CCc1ccc(NC(=O)C(C)OC(=O)/C=C/c2cccc([N+](=O)[O-])c2)cc1 (stereo not drawn) | 90.3% |
| COc1cccc(/C=N/NC(=O)c2cccc([N+](=O)[O-])c2)c1OS(=O)(=O)c1ccc(C)cc1 | 80.7% |
| O=C(/C=C/Sc1ncn[nH]1)c1ccc(Cl)cc1 | 4.54% (active) |
| COc1cc(NS(=O)(=O)c2ccccc2)ccc1-n1nc(C)cc1C | 101% |
| CCCCCC(=O)NC(=S)NNC(=O)c1ccc([N+](=O)[O-])cc1 | 42.3% |
| CCCCC(=O)NCc1ccc(F)cc1 | 93.4% |
| CC(=O)Nc1ccc(NC(=S)NC(=O)c2ccc([N+](=O)[O-])c(C)c2)cc1 | 93.3% |
| O=[N+]([O-])c1c(NCCO)cc(Sc2nc3ccccc3s2)c2nonc12 | 1.67% (active) |
| N=C(N)SCc1cccc2ccccc12 | 79.3% |
| O=C(Nc1c2c(nc3ccccc13)CCCC2)c1ccccc1Br | 83.6% |
| COC(=O)/C(=C1\Oc2ccc(C(C)(C)C)cc2S1)C(F)(F)F | 102% |
| C/C(=N/NC(=O)CSc1ccccn1)c1ccc([N+](=O)[O-])cc1 | 94.1% |
| CN(C)S(=O)(=O)c1cccc(C(=O)Nc2cccnc2)c1 | 97.9% |

| Structure (SMILES) | viability |
| --- | --- |
| CCOC(=O)C(NC(=O)CC(C)C)(Nc1sc2c(c1C(N)=O)CCCC2)C(F)(F)F (stereo not drawn) | 97.2% |
| COc1ccccc1N=Cc1c(O)c2ccccc2oc1=O | 84.7% |
| O=C(O)c1cccc(S(=O)(=O)Nc2ccc(O)cc2Sc2nc3ccccc3s2)c1 | 91.9% |
| COC(=O)[C@@H]1CC[C@H](C)[C@@H](c2ccc(C)cc2)N1C(=O)c1ccc(/C=N/O[C@H](C)c2cn([C@@H]3COC[C@H]3O)nn2)cc1 | 86.4% |
| CCc1nccn1S(=O)(=O)c1cccc([N+](=O)[O-])c1 | 96.5% |
| O=C(/C=C/c1ccc(Cl)cc1Cl)NCc1ccco1 | 102% |
| COC(=O)c1sccc1NC(=O)COc1ccc(Cl)cc1 | 68.7% |
| Cc1cc(Br)ccc1SCC(=O)OCC(=O)NCc1ccc2c(c1)OCO2 | 85.9% |
| CC(C)CC[n+]1ccn(C2=C([O-])c3ccccc3C(=O)/C2=N\S(=O)(=O)c2ccccc2)c1 | 2.01% (active) |
| NC(=O)Nc1ccccc1C(=O)NCCc1ccccc1 | 99.7% |
| O=C(CC(=O)Nc1ccc(Cl)c(Cl)c1)N/N=C/c1ccc(O)cc1 | 81% |
| COc1ccc(NC(=O)/C(Cl)=C(/Cl)S(=O)Cc2ccc(C)cc2)cn1 (stereo not drawn) | 0.98% (active) |
| Cc1cc(Nc2ccccc2)nc(N)n1 | 93.5% |
| CSc1nc(C)cc(SC(C(C)=O)C(=O)Nc2ccccc2)n1 (stereo not drawn) | 88.4% |
| COC(=O)CN1C(C)=Nc2ccc(Br)cc2C1c1ccccc1 (stereo not drawn) | 0.76% (active) |
| CCN1/C(=C/c2ccc3ccc(C)cc3[n+]2CC)Sc2ccccc21 | 2.41% (active) |
| CN(CC(=O)Nc1ccc(S(=O)(=O)N2CCCC2)cc1)Cc1ccc(Cl)c(Cl)c1 | 65.4% |
| COc1cc(NC(=O)Nc2ccc(C)cc2)cc([N+](=O)[O-])c1 | 86.1% |
| O=C(NCc1ccc(Cl)c(Cl)c1)c1cccnc1 | 92.2% |
| O=C(Cc1ccc(Cl)c(Cl)c1)Nc1ccc(SC(F)F)cc1 | 35.8% |
| O=C(Nc1cc(C(F)(F)F)ccc1Cl)C(=O)N1CCCCC1 | 99.1% |
